Measured values published in PubChem BioAssay (EPA / NIEHS).
Results filed as inconclusive are left out. Calls of active or inactive are those of the source. How the source made its calls: active means hit-call score of the fitted dose curve at least 0.9, where 1 is the maximum; inconclusive means response in the unintended direction; inactive means score below 0.9.

Target: Ratio of Nucleoli Translocation and Cytoplasm, AR (gene 367) (UniProt P10275)
Assay: UPITT_HCI_U2OS_AR_TIF2_Nucleoli_Cytoplasm_Ratio_Antagonist: University of Pittsburgh U2OS Androgen Receptor-Transcriptional Intermediary Factor 2 (AR-TIF2) Antagonism High Content Imaging Assay for Ratio of Nucleoli Translocation and Cytoplasm (AID 2283999);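 further: antagonists lower the DHT-driven ratio of nucleolar to cytoplasmic red signal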
Procedure, shortened: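 This antagonist-mode endpoint tracks AR-RFP localisation, the nucleolus-to-cytoplasm intensity ratio, in TIF2-GFP-coexpressing U2OS cells. DMSO stays at or below 0.5%; testing spans 20 uM single-dose and 0.195–50 uM series, with DHT setting the activity baseline.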

Sequence of Ratio of Nucleoli Translocation and Cytoplasm, AR (gene 367) (P10275 whole entry, looked up): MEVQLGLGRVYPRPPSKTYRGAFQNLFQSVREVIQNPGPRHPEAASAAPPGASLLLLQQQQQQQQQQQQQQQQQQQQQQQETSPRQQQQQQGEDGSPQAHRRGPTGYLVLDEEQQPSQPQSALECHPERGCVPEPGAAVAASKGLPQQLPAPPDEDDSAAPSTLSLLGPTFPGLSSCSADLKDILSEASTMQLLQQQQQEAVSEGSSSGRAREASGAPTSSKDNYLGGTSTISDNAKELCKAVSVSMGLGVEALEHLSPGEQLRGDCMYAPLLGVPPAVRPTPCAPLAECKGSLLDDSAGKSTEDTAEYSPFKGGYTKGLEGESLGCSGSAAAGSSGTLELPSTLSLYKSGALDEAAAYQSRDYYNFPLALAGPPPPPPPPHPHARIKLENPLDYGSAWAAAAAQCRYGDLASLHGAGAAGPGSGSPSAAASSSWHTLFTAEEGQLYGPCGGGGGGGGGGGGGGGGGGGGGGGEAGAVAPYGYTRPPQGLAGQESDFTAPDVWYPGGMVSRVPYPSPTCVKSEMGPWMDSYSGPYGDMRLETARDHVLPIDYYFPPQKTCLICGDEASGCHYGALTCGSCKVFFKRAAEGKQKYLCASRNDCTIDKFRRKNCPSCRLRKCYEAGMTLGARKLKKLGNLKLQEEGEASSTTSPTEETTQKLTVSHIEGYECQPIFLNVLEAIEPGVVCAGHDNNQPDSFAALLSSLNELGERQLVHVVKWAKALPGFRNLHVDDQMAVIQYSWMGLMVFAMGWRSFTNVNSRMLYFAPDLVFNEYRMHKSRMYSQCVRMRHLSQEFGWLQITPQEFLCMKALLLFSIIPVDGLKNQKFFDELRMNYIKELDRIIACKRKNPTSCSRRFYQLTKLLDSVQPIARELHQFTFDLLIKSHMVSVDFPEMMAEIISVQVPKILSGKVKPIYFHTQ

SMILES | AC50 | outcome
CCN=C1C=CC(=C(c2ccc(N(CC)CC)cc2)c2ccc(N(CC)CC)cc2)c2ccccc21 | 4.7 µM (active) | –
CCCCCCCCCCCCCC[P+](CCCC)(CCCC)CCCC | 9.75 µM (active) | –
CCCCCCCCCc1ccc(OCCO)cc1 | – | inactive
O=C1C=CC(=O)N1c1ccccc1 | 5.34 µM (active) | –
CCCCCCCC/C=C\CCCCCCCC(=O)OCC(O)CO (stereo not given) | – | inactive
CCN=c1cc2oc3cc(NCC)c(C)cc3c(-c3ccccc3C(=O)OCC)c-2cc1C | 0.753 µM (active) | –
COCCOCCC[Si](C)(O[Si](C)(C)C)O[Si](C)(C)C | – | inactive
C[C@]12CC[C@H]3C(=CCc4cc(O)ccc43)[C@@H]1CCC2=O | 3.04 µM (active) | –
CCc1ccc(C)nc1 | – | inactive
CCCCCCCCCCCCC[N+](C)(C)Cc1ccccc1 | 13.7 µM (active) | –
